# Sampled rows, rich in hits. Any-hit rate of the full collection: about 1.3%.
# EPAC1 antagonist – EPAC1 (human) antagonism; EPAC1 GEF assay, Rap1b-BODIPY-GDP exchange fluorescence; 360,000 compounds, 0.14% hits; O95398; Potency, µM (highest dose often 115 µM), inactives show top-dose activity change, negative = inhibition, actives largely listed as inhibitors;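 note: plate controls were vehicle for no effect and positive control for full effect; nearly all actives have a fitted effect of over 50% in size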
# BRCA1 expr up – activators of BRCA1 expression. MCF7-BRCA1-FFLuc reporter, luminescence, 48 h; response scale: scaled: vehicle 0%, 10 µM genistein 100%. Potency, µM (titrated, usually from 46.1 µM), for inactives: top-dose activation, hits mostly activators. 380,000 compounds, 1.1% hits; note: nearly all actives have a fitted effect of over 80% in size
#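 Cells: MCF7-BRCA1-FFLuc, 2000/well. Exposure: 48 h, 37 °C, 5% CO2. Read: luminescence, 15 min post-substrate. Controls: genistein 10 microM (maximal activation), DMSO (neutral).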
# EPAC2 antagonist – EPAC2 (human) antagonism. Q8WZA2. EPAC2 GEF exchange of Rap1B-BODIPY-GDP, fluorescence. Potency, µM (doses to about 114 µM), without a hit: at the top dose activity, negative = inhibition, usual class: inhibitors. 360,000 compounds, 0.18% hits. AID 720708; note: % is set by controls: 0 for no effect and ±100 for the full control effect; nearly all actives have a fitted effect of over 45% in size
# Target sequence (Q8WZA2 whole entry, looked up): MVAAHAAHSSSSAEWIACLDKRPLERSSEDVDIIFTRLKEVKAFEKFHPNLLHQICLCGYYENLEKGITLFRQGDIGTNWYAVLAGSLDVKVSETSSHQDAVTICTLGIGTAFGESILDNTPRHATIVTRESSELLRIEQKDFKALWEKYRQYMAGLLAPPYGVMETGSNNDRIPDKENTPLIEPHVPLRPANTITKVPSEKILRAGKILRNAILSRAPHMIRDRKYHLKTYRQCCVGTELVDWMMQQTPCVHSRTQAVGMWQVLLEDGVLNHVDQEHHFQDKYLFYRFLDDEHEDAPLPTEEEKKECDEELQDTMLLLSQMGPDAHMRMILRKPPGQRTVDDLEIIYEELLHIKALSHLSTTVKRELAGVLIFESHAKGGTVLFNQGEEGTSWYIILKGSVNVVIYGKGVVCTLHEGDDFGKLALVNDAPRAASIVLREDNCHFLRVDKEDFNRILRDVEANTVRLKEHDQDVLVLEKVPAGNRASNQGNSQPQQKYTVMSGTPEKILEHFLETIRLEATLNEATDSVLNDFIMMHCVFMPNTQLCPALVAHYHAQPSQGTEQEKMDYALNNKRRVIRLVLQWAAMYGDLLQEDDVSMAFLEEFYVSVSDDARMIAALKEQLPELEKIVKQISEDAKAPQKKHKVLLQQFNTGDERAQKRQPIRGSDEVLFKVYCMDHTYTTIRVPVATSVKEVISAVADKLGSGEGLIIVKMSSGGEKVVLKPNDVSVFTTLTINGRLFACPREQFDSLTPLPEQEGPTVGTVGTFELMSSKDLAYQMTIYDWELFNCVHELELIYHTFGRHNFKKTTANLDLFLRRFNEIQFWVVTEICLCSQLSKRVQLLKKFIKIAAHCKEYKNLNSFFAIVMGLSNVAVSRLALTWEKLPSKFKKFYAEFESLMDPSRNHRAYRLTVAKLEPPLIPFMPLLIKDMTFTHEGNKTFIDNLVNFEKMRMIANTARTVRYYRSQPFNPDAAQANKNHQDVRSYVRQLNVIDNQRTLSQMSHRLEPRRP
# RGS4 inh – human RGS4 inhibition | Potency, µM (highest dose often 114 µM), for inactives: at the highest dose activity change, negative = inhibition, most hits filed as inhibitors | 390,000 compounds, 0.039% hits | P49798 | Transcreener GDP fluorescence polarization, RGS4-accelerated GTP hydrolysis; note: % is set by controls: 0 for no effect and ±100 for the full control effect; nearly all actives have a fitted effect of over 75% in size
#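 MLSMR compounds (23 nl, pin-transferred) preincubated 10 min at room temperature with a 500nM (2x) first reagent, then RGS4 at 900nM (2x) plus Transcreener GDP mix added; fluorescence polarization (620/688 nm) read before and after 90 min at 30 °C.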
# EPAC1 ag – activates human EPAC1 exchange factor. 360,000 compounds, 0.073% hits. EPAC1 agonist qHTS, biochemical assay; response scale: 100% = response to 6.5 mM cAMP. Potency, µM (highest dose often 154 µM), for inactives: at the top dose activation, hits mostly activators. AID 720707; note: nearly all actives have a fitted effect of over 60% in size
#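 Fluorescent GDP-exchange assay: 100 nM EPAC1 with 250 nM Rap1B preloaded with BODIPY-GDP and 50 uM GDP; compounds tested as concentration series, 5 min at room temperature, then read every 5 min for 30 min (ex 480/em 540 nm); normalized to 6.5 mM cAMP.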
# EPAC2 agonist – agonists of human EPAC2 (RAPGEF4) | Q8WZA2 | EPAC2 activation, biochemical qHTS; response scale: 100% = 6.5 mM cAMP response | Potency, µM (highest dose often 154 µM), for the others: top-dose activation, usual class: activators | 360,000 compounds, 0.079% hits | AID 720711; note: nearly all actives have a fitted effect of over 50% in size
#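 Readout is BODIPY fluorescence (480 nm excitation, 540 nm emission), which falls as labeled GDP is exchanged off Rap1B. EPAC2 at 100 nM acted on 250 nM RAP1B-BODIPY-GDP with 50 uM GDP present.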
# An asterisk follows results filed as active; ? = inconclusive; . = no result shown; [ ] = remark or other dose. Calls come from the whole dose curve; as a rule, active = well fitted curve in the direction sought with a large enough effect; inconclusive = small, poorly fitted or top-dose-only effect, or another doubt; inactive = no such curve, though single readings can be large; an effect the other way counts as inactive or inconclusive. Potency is the fitted concentration of half-maximal effect.
SMILES,EPAC1 antagonist,BRCA1 expr up,EPAC2 antagonist,RGS4 inh,EPAC1 ag,EPAC2 agonist
Cc1ccc(CSc2ncnc3c2cnn3-c2ccccc2)cc1,7%,58%,-7%,4%,4%,15%
C/C(=N/NC(=O)c1ccc(Br)o1)c1ccncc1,-2%,2%,8%,-5%,1%,4%
COc1cccc2cc(-c3ccccc3)c(=O)oc12,-15%,2.5µM*,-8%,-7%,2%,7%
Cc1ccc(C(C(=O)NCc2ccco2)N(C(=O)Cc2cccs2)c2cccnc2)cc1 (configuration not stated),4%,2%,10%,13%,-1%,4%
O=C(COc1cccnc1[N+](=O)[O-])Nc1cccc(Br)c1,2%,11µM*,-6%,-5%,6%,-7%
Cc1ccc2nc(-c3cccnc3)c(Nc3ccc(C(C)C)cc3)n2c1,.,.,.,-13%,.,.
O=[N+]([O-])c1cccc(-c2ccc(C(=S)N3CCOCC3)o2)c1,-14%,4.5µM*,-16%,-25%,14%,7%
O=C(O)c1ccc2c(c1)C(=O)N(CCc1c[nH]c3ccccc13)C2=O,-10%,7.9µM*,-11%,6%,5%,8%
O=C(/C=C/C(=O)N1CCc2ccccc2C1)N1CCc2ccccc2C1,-14%,-2%,6%,0%,11%,6%
CC(=O)Nc1cccc(OCc2ccc([N+](=O)[O-])cc2)c1,0%,11µM*,-2%,.,8%,9%
O=[N+]([O-])c1cccc2ccc(/C=C/c3cccc(Br)c3)nc12,-25%,-65%,1%,3%,5%,5%
CC1(C)CC[C@]2(C(=O)O)CC[C@]3(C)C(=CC[C@@H]4[C@@]5(C)CC[C@H](O[C@@H]6O[C@H](C(=O)O)[C@@H](O)[C@H](O[C@@H]7OC[C@H](O)[C@H](O)[C@H]7O)[C@H]6O)C(C)(C)[C@@H]5CC[C@]43C)[C@@H]2C1,50µM*,-54%,6%,-12%,-25%,-8%
CN(Cc1ccccn1)C(=O)c1cc(COc2ccc(F)cc2Cl)on1,2%,82%,9%,.,-8%,1%
COc1ccc(-c2csc(NC(=O)CSc3nc(C)cs3)n2)cc1,2%,13µM*,6%,-43%,5%,6%
CCOC(=O)C(C)Sc1ncnc2c1nnn2-c1ccc(F)cc1 (configuration not stated),-15%,105%,20µM*,1%,-6%,-2%
COC(=O)c1ccc(COc2ccc(C)cc2[N+](=O)[O-])o1,-1%,5.6µM*,?,-2%,5%,6%
COc1ccc(Nc2nc3ccccc3nc2NS(=O)(=O)c2ccc(NC(C)=O)cc2)cc1,-7%,-1%,1%,-12%,0%,-4%
CC(C)c1ccccc1NC(=O)c1cccc(NC(=O)c2ccccc2)c1,-8%,-1%,-1%,-23%,4%,14%
COc1ccc(NC(=O)CN(C)C(=O)c2ccc(NS(=O)(=O)c3ccc4[nH]c(=O)[nH]c4c3)cc2)cc1,-6%,6%,-10%,5%,-1%,3%
COc1ccc(NC(=S)Nc2ccccc2)cc1,3%,2%,6%,-6%,1%,12%
CC(=O)N1CCN(c2ccccc2NC(=O)c2cccc3c(Cl)cccc23)CC1,-19%,2%,-10%,9%,17%,7%
CCOC(=O)CSc1nnc(-c2ccccc2)c(-c2ccccc2)n1,-15%,-9%,-18%,9%,23%,20%
Cc1ccc(O)c(C(=O)c2cc(C#N)c(=O)n(-c3nccs3)c2)c1,58%,-73%,178%,-34%,40µM*,112µM*
COc1ccc(C(C)NC(=O)Nc2ccc(C(C)=O)cc2)cc1OC (configuration not stated),17%,11µM*,3%,-20%,-18%,-5%
CC12CCC3c4ccc(OCC(=O)O)cc4CCC3C1CCC2=O (configuration not stated),-1%,-13%,-6%,22%,11%,0%
SMILES,EPAC1 antagonist,BRCA1 expr up,EPAC2 antagonist,RGS4 inh,EPAC1 ag,EPAC2 agonist
Cn1ccnc1SCC(=O)c1cc2ccccc2o1,3%,45%,-1%,-31%,4%,2%
CCC1CCCCN1CCCNC(=O)c1ccc(CS(=O)(=O)Cc2ccccc2F)o1 (configuration not stated),-5%,2%,22µM*,1%,6%,-1%
O=C(Cc1cccs1)Nc1nc2ccccc2s1,1%,7.1µM*,5%[57.1 µM],-17%,-1%,?
N/C(=N\OC(=O)c1ccc(Cl)cc1Cl)c1cccnc1,-12%,?,-15%,-5%,13%,6%
Nc1nc(-c2ccccc2)c(-c2ccccc2)n1N,14%,10%,-10%,1%,10%,6%
N/C(=N\OC(=O)CSc1ccccc1)c1cccc([N+](=O)[O-])c1,-3%,13µM*,-6%,2%[11.4 µM],5%,21%
CCN(CC)c1ccc2cc(-c3nc(-c4ccc(OC)cc4)cs3)c(=O)oc2c1,231%,-13%,5.6µM*,-24%,-86%,-381%
CCCN1CCc2c(sc(NC(=O)c3ccc(S(=O)(=O)N(C)c4ccccc4)cc3)c2C(=O)NC)C1,-15%,-49%,18%,-39%,26%,-5%
O=c1cc(-c2ccc(O)cc2)oc2c1ccc1ccccc12,1%,36%,7%,?,-1%,-4%
C=CCn1c(SCC(=O)NCc2ccco2)nnc1-c1ccc2ccccc2n1,-7%,-31%,-4%,-21%,10%,2%
CCN(CC)CCN(C(=O)c1ccc(S(=O)(=O)N(CC)c2ccccc2)cc1)c1nc2c(OC)ccc(OC)c2s1,1%,-21%,-4%,-4%,6%,2%
Cn1cc(Cl)c(C(=O)Nc2nc3ccccc3s2)n1,3%,47%,-1%,-31%,3%,3%
Nc1nc(SCc2ccccc2)sc1C(=O)N1CCCCC1,-2%,2.2µM*,0%,.,1%,19%
Cc1nc2ccc(NC(=O)CCS(=O)(=O)c3ccc(Cl)cc3)cc2s1,0%,-22%,-13%,-49%,-13%,-4%
Cc1ccc(C(=O)NCC(=O)N(C)Cc2ccccc2C)s1,11%,11µM*,4%,.,-2%,0%
CCOC(=O)N/N=C/c1ccc(N2CCOCC2)s1,?,63%,-1%,0%,6%,6%
CCc1ccc(NC(=O)c2sc3nc(-c4ccccc4)cn3c2C)cc1,.,.,.,-23%,.,.

# High-throughput results as filed in PubChem BioAssay.
